# Inconclusive results are not listed. The source made the active and inactive calls.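 How the source made its calls, unless noted: active means binding below the plate cutoff, the plate median minus 3 SD, with a reading above zero; inconclusive means below the plate cutoff but reading exactly zero; inactive means the rest.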
# Experiments:
# [1] = yeast TOR pathway RPL19A-GFP modulators, primary screen, cell-based, S. cerevisiae, multiplex flow cytometry (AID 1862; in the data active means percent of DMSO control GFP below about 86%;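 further: lower values mimic rapamycin by blocking the RPL19A rise seen in DMSO cells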); conditions: S. cerevisiae RPL19A-GFP strain, flow cytometry fluorescence, 3 h; at 10 µM; stronger effect = lower value
# [2] = modulators of MEP2-GFP levels in yeast, primary screen, S. cerevisiae, multiplex flow cytometry (AID 1867;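 active means GFP response, as percent of the DMSO control, above the screen-wide mean plus 3 SD, about 139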;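 further: median GFP channel fluorescence of barcode-gated MEP2-GFP cells measured by flow cytometry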); conditions: S. cerevisiae MEP2-GFP strain, 3 h, at 10 µM, stronger effect = higher value, 100% means same as DMSO wells
# [3] = modulators of CIT2-GFP expression in yeast, primary screen, S. cerevisiae, GFP fusion, multiplex flow cytometry (AID 1870;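 active means percent response above a set limit, the screen-wide mean plus 3 SD, cut at about 130% in these data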;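 further: barcoded CIT2-GFP strain pooled with four other GFP strains with rapamycin as positive control; median GFP fluorescence per well over plate mean of DMSO wells so 100% = DMSO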); conditions: 3 h, at 10 µM, stronger effect = higher value
# [4] = modulators of LAP4-GFP expression in yeast, primary screen, S. cerevisiae, multiplex flow cytometry (AID 1873;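 active means GFP signal, as percent of the solvent control, above the screen mean plus 3 SD, about 149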); conditions: 3 h, at 10 µM, stronger effect = higher value
# [5] = modulators of AGP1-GFP expression in yeast TOR pathway, primary screen, cell-based, multiplex flow cytometry, S. cerevisiae (AID 1887;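 active means GFP signal above the screen-wide mean plus 3 SD, that is over about 124.5% of the solvent control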;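 further: AGP1-GFP fusion strain of S. cerevisiae within a five-strain barcoded multiplex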); conditions: 3 h, at 10 µM, stronger effect = higher value
# [6] = inhibitors of CD8+ T cell-vesicle binding, pilot screen, LFA-1/ICAM-1 modulator project, MLPCN validation set, flow cytometry (AID 2523;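 active means response below a set limit, under 55% cells CD8-positive and vesicle-bound, and CD8 cells' 90th-percentile brightness under 279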;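 on vesicle binding response: mean PE anti-B7-1 fluorescence of CD8+ cells relative to row control; 100% = QL9-loaded vesicles with DMSO vehicle in the same plate row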); conditions: 2C mouse CD8+ T cells, at 7 µM, stronger effect = lower value; double positive events: measured here: CD8+/vesicle+ event percentage
# [7] = molecular target: Integrin beta-1 (Homo sapiens) + Integrin alpha-4 (Homo sapiens) (UniProt P13612+P05556); assay: inhibition of HUTS-21 binding to VLA-4, pilot screen, VLA-4 allosteric modulator project, U937 cells, HUTS-21 mAb, flow cytometry, validation set (AID 2674;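 active means inhibition above 50%, about 3 SD of the validation set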;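 further: antibody binding induced by the VLA-4 ligand LDV present at three times its Kd; 0% = LDV ligand with antibody and no compound and 100% = antibody without LDV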); conditions: HUTS-21 LIBS mAb binding, at 6.7 µM, stronger effect = higher value, binding induced by LDV ligand
# Integrin beta-1 (Homo sapiens) + Integrin alpha-4 (Homo sapiens), sequence (P05556 whole entry, looked up): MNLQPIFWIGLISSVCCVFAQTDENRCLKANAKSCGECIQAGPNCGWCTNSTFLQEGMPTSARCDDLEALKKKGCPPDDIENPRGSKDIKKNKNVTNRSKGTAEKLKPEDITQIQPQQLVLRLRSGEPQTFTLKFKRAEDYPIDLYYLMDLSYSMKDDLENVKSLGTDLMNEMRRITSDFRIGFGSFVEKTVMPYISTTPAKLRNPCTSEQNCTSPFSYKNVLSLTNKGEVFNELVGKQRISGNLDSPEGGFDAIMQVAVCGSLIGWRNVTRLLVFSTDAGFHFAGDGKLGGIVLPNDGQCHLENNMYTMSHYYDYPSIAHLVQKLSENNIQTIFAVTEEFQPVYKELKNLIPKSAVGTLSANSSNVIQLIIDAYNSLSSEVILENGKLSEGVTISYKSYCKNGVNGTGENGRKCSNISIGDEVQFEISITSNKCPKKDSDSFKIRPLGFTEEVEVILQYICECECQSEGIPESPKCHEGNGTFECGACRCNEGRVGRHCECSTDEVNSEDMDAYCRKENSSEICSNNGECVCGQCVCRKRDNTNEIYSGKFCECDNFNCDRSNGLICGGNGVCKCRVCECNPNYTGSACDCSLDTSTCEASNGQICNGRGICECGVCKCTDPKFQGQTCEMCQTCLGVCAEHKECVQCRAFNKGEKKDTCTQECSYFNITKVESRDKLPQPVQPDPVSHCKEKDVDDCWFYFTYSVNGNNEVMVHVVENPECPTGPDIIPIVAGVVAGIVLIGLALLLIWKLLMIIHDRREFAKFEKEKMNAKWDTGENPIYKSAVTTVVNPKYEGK
# Integrin beta-1 (Homo sapiens) + Integrin alpha-4 (Homo sapiens), sequence (P13612 whole entry, looked up): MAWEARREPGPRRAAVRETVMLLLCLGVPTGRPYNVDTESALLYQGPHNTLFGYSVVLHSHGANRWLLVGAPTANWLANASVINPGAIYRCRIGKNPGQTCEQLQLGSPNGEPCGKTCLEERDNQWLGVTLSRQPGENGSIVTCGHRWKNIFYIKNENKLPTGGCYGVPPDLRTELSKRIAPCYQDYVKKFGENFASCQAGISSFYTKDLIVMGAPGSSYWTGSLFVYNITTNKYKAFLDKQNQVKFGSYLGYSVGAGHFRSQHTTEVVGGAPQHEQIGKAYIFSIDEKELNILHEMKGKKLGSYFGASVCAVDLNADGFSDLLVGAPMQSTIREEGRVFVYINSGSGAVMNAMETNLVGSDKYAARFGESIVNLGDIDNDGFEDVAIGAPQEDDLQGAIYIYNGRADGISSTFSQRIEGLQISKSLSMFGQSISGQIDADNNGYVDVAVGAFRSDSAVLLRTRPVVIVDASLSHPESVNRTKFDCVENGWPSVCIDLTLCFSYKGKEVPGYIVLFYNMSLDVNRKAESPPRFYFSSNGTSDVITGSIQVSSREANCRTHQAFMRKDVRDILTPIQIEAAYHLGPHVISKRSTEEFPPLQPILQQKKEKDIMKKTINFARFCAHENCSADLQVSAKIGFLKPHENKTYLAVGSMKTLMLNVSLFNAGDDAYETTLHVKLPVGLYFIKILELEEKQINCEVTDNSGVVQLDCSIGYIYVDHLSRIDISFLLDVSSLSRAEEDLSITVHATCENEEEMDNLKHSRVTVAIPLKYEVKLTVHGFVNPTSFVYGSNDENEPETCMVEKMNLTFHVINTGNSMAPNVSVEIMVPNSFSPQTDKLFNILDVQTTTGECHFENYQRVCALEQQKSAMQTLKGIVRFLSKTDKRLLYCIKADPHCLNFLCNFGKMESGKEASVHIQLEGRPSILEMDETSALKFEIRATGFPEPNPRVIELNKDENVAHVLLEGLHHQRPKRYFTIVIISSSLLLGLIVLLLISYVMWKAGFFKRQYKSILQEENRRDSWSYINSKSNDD
# [8] = superoxide lowering in aged yeast cells, pilot screen, validation compound set (AID 2706;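 active means superoxide response below 65% of plate, a cut near 3 SD across the whole screen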;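 further: yeast exposed to compound for one week at 30 degrees C before staining; 100% = mean of all compound wells on the same plate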); conditions: S. cerevisiae aging, superoxide DHE fluorescence; at 10 µM, stronger effect = lower value
# [9] = molecular target: Beta-adrenergic receptor kinase 1 (Homo sapiens) (UniProt P25098); assay: GRK2 binders displacing RNA aptamer, biochemical, validation, human GRK2, bead flow cytometry (AID 488806;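 active means aptamer binding inhibition above 30%, about 3 SD of noise from non-fluorescent compounds; inactive means inhibition at or below 30%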); conditions: bead-bound GRK2, FAM-aptamer displacement, at 10 µM, stronger effect = higher value
# Beta-adrenergic receptor kinase 1 (Homo sapiens), sequence (P25098 whole entry, looked up): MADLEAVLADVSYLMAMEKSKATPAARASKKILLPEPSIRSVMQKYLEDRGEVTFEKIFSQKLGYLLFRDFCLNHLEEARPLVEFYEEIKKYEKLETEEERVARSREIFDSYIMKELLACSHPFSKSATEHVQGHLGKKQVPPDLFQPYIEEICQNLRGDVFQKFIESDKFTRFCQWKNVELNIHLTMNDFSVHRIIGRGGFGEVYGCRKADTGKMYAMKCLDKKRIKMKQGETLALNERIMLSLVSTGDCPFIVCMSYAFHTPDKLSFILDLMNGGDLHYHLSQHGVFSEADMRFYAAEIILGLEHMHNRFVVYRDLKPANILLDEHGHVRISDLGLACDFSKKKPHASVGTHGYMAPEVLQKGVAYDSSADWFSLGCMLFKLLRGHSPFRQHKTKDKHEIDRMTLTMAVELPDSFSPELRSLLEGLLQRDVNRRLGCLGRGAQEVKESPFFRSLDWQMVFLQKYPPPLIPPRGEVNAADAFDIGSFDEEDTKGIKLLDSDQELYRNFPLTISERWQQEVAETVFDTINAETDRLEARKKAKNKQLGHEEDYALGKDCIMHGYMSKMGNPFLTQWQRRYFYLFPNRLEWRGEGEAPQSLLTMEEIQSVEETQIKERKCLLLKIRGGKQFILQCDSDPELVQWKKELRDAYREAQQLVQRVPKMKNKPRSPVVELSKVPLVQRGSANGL
# [10] = molecular target: AP-2 complex subunit beta (Homo sapiens) (UniProt P63010); assay: inhibitors of arrestin peptide binding to AP2, pilot screen, biochemical, validation set, GST-AP2 beads, flow cytometry (AID 504541;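 active means inhibition above 54%, about 3 SD of non-fluorescent compounds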;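 further: AP2 carries R879A mutation and is captured from E. coli lysate; bead-bound FITC arrestin peptide fluorescence measuring arrestin peptide binding to AP2; 0% = DMSO wells and 100% = excess unlabeled arrestin peptide control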); conditions: FITC arrestin peptide, at 10 µM, stronger effect = higher value, AP2 beta2 appendage fragment, R879A mutant
# AP-2 complex subunit beta (Homo sapiens), sequence (P63010 whole entry, looked up, the tested form may be a part, one chain of several): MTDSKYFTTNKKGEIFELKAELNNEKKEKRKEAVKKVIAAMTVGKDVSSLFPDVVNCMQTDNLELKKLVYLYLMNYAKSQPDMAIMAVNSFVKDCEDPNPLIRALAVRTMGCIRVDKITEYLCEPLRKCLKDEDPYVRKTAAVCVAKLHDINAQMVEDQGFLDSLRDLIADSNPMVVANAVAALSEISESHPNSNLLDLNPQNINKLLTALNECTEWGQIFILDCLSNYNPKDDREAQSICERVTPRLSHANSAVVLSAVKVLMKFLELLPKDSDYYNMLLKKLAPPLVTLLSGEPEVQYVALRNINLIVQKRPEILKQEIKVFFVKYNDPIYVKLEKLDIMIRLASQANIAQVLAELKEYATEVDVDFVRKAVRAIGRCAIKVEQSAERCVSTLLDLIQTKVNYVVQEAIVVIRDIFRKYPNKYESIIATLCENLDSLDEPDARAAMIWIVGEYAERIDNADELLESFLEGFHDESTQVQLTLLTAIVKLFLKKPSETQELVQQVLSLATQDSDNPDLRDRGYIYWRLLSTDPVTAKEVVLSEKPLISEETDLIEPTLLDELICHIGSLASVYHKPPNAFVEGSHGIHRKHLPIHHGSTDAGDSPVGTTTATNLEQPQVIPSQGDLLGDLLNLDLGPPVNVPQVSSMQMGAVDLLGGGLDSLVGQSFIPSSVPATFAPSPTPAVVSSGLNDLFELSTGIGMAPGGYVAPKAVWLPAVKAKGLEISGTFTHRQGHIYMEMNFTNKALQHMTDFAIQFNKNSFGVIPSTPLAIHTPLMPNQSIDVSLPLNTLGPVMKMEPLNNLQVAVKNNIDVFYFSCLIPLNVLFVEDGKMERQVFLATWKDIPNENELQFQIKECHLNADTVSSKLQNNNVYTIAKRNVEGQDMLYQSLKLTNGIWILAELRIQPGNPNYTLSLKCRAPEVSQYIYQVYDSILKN
# [11] = yeast V-ATPase proton transport modulators, S. cerevisiae, pHLuorin, HTS validation (AID 504600; in the data active means response above about 15%;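 further: plate controls were DMSO for no effect and reference compound for full effect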); conditions: S. cerevisiae pHLuorin cytosolic pH, at 10 µM, stronger effect = higher value
# [12] = system: anti-desmoglein-3 scFv antibody binding to human DSG3; assay: inhibitors of anti-DSG3 scFv binding to DSG3, pilot screen, biochemical, validation compound set, bead-based, flow cytometry (AID 588368); conditions: Protein G beads, DSG3-Fc, scFv-GFP binding, at 10 µM, stronger effect = lower value;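 further: signal is the median channel fluorescence of bead-bound GFP antibody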
# [13] = inhibitors of fungal efflux pumps CDR1, CDR2, MDR1, pilot screen, validation compound set, multiplex, phenotypic (AID 588506;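 active means efflux inhibition above 0.42, the validation set average plus 4 SD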;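 further: Nile Red retained in cells so higher fluorescence means more efflux inhibition; 0 = negative control wells and 1 = enniatin B 25 µM full block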); conditions: S. cerevisiae pump-expressing triplex, Nile Red efflux flow cytometry; at 10 µM; stronger effect = higher value; the pumps come from Candida albicans
# [14] = molecular target: ATP-binding cassette sub-family B member 6 (Homo sapiens) (UniProt Q9NP58); assay: ABCB6 transporter inhibitors, pilot screen, K562-ABCB6 cells, flow cytometry, validation set (AID 588550;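 active means inhibition above the screen-wide mean plus 3 SD, about 51%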;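 further: 0% = DMSO wells and 100% = benzethonium chloride 70 µM positive control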); conditions: K562-ABCB6 porphyrin accumulation, 1 h, at 10 µM, stronger effect = higher value
# ATP-binding cassette sub-family B member 6 (Homo sapiens), sequence (Q9NP58 whole entry, looked up): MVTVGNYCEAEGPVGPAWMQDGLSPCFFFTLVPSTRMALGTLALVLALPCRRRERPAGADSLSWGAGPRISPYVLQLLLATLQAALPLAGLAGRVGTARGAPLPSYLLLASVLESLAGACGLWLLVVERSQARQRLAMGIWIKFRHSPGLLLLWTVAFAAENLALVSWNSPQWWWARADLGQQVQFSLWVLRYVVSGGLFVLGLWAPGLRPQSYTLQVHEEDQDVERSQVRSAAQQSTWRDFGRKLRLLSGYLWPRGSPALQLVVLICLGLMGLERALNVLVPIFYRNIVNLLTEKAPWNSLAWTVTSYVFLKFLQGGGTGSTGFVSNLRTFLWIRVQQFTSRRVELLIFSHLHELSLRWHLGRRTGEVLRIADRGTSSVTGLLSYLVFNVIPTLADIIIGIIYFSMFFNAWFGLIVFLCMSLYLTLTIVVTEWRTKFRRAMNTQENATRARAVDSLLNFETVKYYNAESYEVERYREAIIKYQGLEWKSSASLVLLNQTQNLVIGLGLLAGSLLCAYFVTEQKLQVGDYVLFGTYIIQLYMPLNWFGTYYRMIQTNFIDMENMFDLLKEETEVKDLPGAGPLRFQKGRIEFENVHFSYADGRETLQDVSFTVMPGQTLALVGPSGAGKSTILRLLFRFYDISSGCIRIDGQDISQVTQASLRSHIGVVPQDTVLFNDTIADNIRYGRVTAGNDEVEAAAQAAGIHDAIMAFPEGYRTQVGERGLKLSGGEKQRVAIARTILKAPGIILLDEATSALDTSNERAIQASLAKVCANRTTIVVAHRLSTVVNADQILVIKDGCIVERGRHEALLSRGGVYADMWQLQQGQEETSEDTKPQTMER
# [15] = promoters of myeloid differentiation in arrested cells, primary screen, cell-based, GFP/MAC1 double positive, flow cytometry, validation set (AID 588685;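 active means differentiation response of at least 50%, scaled between solvent and reference control, from cells with both markers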;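 further: compound exposure lasts four days before antibody staining and flow analysis; 0% = DMSO wells and 100% = 5 µM fulvestrant positive control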); conditions: ER-HoxA9 marrow cells, stronger effect = higher value, normalized: vehicle 0, fulvestrant 100
# [16] = molecular target: Beta-2 adrenergic receptor (Homo sapiens) (UniProt P07550); assay: beta2AR agonists driving receptor internalization, pilot screen, cell-based, FAP fluorogen, flow cytometry, validation set (AID 504459;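 active means percent response above 42, roughly 3 SD of non-fluorescent test compounds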;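 further: agonist-driven loss of surface beta2AR via internalization measured by FAP dye flow cytometry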); conditions: Am2.2-beta2AR cells, FAP surface receptor flow cytometry; at 10 µM; stronger effect = higher value
# Beta-2 adrenergic receptor (Homo sapiens), sequence (P07550 whole entry, looked up): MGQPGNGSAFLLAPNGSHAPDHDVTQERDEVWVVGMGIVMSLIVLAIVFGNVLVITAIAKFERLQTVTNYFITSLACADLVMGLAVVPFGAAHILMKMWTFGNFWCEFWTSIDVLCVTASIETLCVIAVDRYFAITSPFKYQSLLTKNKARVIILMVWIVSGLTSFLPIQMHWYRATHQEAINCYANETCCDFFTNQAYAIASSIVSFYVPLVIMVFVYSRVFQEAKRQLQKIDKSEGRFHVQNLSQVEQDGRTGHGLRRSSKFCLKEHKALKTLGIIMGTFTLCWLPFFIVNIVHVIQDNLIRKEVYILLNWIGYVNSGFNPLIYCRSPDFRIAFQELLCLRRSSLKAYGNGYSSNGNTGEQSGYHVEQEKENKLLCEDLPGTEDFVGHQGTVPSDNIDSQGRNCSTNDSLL
Compound,percent of DMSO control GFP [1],GFP response vs DMSO [2],percent response of DMSO control [3],GFP response vs DMSO [4],"GFP response, % of DMSO [5]",double positive events [6],vesicle binding response [6],inhibition [7],superoxide response (% of plate) [8],aptamer binding inhibition [9],inhibition [10],response [11],binding (% of control) [12],efflux inhibition (fraction of control) [13],inhibition [14],differentiation response [15],response [16]
CC(=O)Oc1ccc(C(=O)O)cc1OC(C)=O,98% (inactive),104% (inactive),104% (inactive),99.4% (inactive),98.4% (inactive),59.1%,164% (inactive),-3.04% (inactive),98.2% (inactive),4% (inactive),-6.29% (inactive),0.26% (inactive),105% (inactive),-0.01 (inactive),6% (inactive),1.41% (inactive),–
CC(=O)Nc1nc(CCC(C)C)cc2c1c(=O)oc1ccccc12,102% (inactive),98.3% (inactive),100% (inactive),96% (inactive),88.6% (inactive),60.5%,77.6% (inactive),1.62% (inactive),–,0% (inactive),2.41% (inactive),0.7% (inactive),75.5% (inactive),0.39 (inactive),-8% (inactive),16.9% (inactive),-19.1% (inactive)
CC(C)(C)NCC(O)c1cc(O)cc(O)c1 (centres undefined),97.8% (inactive),102% (inactive),95.1% (inactive),106% (inactive),119% (inactive),61.6%,190% (inactive),-15.6% (inactive),113% (inactive),–,-13.2% (inactive),-6.14% (inactive),100% (inactive),-0.04 (inactive),6% (inactive),-4.99% (inactive),–
Cc1ccc(-n2ncc3c(Nc4cccc(C(=O)O)c4)ncnc32)cc1,100% (inactive),102% (inactive),93% (inactive),105% (inactive),93.9% (inactive),66.3%,217% (inactive),-5.84% (inactive),105% (inactive),-2% (inactive),-0.33% (inactive),-4.83% (inactive),101% (inactive),0.1 (inactive),5% (inactive),74.1% (active),–
Cn1cnc2c1c(=O)n(CC(O)CO)c(=O)n2C (centres undefined),102% (inactive),96.2% (inactive),98.9% (inactive),98.6% (inactive),96.7% (inactive),62.7%,59.9% (inactive),11% (inactive),–,-1% (inactive),-6.49% (inactive),-0.43% (inactive),102% (inactive),-0.04 (inactive),9% (inactive),43.2% (inactive),-2.93% (inactive)
O=C(O)c1cc(-c2ccc3c(c2)OCO3)nc2ccc(Br)cc12,100% (inactive),97.9% (inactive),82.2% (inactive),127% (inactive),88.9% (inactive),67%,182% (inactive),-7.7% (inactive),108% (inactive),-3% (inactive),12% (inactive),-4.89% (inactive),105% (inactive),0.18 (inactive),8% (inactive),41.8% (inactive),–
CNCCCC12CCC(c3ccccc31)c1ccccc12,101% (inactive),107% (inactive),90.8% (inactive),95.3% (inactive),96.7% (inactive),66.4%,234% (inactive),11% (inactive),–,-11% (inactive),3.24% (inactive),2% (inactive),103% (inactive),0.33 (inactive),-7% (inactive),18.8% (inactive),28.2% (inactive)
CC/C(=C1/C(=O)CC(C)(C)C(C(=O)OC)C1=O)N1CCCC1 (centres undefined),103% (inactive),96.2% (inactive),83.8% (inactive),83.5% (inactive),88.9% (inactive),63%,174% (inactive),6.81% (inactive),–,3% (inactive),-0.06% (inactive),3.5% (inactive),96.6% (inactive),0.99 (active),11% (inactive),34.5% (inactive),-0.83% (inactive)
CC(=O)OCC(=O)[C@H]1CC[C@H]2[C@@H]3CC=C4C[C@@H](O)CC[C@]4(C)[C@H]3CC[C@]12C,106% (inactive),95.9% (inactive),114% (inactive),115% (inactive),89.4% (inactive),59.7%,174% (inactive),4.42% (inactive),99% (inactive),0% (inactive),-2.87% (inactive),0.3% (inactive),101% (inactive),0.29 (inactive),6% (inactive),-27.6% (inactive),–
COc1cc2c(cc1OC)C(c1cc3ccccc3oc1=O)=NC(C)(C)C2,101% (inactive),103% (inactive),107% (inactive),96.4% (inactive),100% (inactive),46.8%,137% (inactive),10.9% (inactive),117% (inactive),3% (inactive),-0.33% (inactive),2.07% (inactive),98.7% (inactive),0.1 (inactive),10% (inactive),-13.1% (inactive),–
